From PubChem BioAssay (EPA / NIEHS)
Active and inactive are the calls of the source. Rule for the calls: active = hit-call score of the fitted dose curve at least 0.9, where 1 is the maximum; inactive = score below 0.9.

test: APR_HepG2_MitoMass_24hr: Apredica 24-hour HepG2 Assay for Mitochondrial Mass (AID 2282912); conditions: high-content imaging, actives raise or lower the signal
Method in brief: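 Endpoint is MitoTracker Red CMXRos (250 nM, 30 min, pre-fixation) intensity from 20x high-content imaging, nuclei located by Hoechst. Human HepG2 cells received ten concentrations from 0.39 to 200 uM in 0.5% DMSO for 24 hr, duplicate wells. Bidirectional fit relative to DMSO.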

outcome, inactive:
CCCOC(=O)c1cc(O)c(O)c(O)c1, CCCCCCCCOC(=O)c1cc(O)c(O)c(O)c1, CN(C)c1ccc(C(=C2C=CC(=[N+](C)C)C=C2)c2ccc(N(C)C)cc2)cc1, Cc1ccc2oc(CN(Cc3ccccc3)C(=O)Nc3c(F)cc(F)cc3F)c(-c3ccc(Cl)cc3)c2c1, O=CCCCC=O

test: APR_HepG2_p53Act_24hr: Apredica 24-hour HepG2 Assay for p53 Activation (AID 2282913); conditions: high-content imaging, actives raise or lower the signal;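 note: p53 protein immunofluorescence averaged per cell in HepG2 with Hoechst nuclei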
Method in brief: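 HepG2 cells exposed 24 hr to compounds at 0.39–200 uM (10 concentrations, duplicate), final DMSO 0.5% v/v. After formaldehyde fixation and Triton permeabilization, p53 was immunolabeled (sheep anti-p53, Cy5 secondary) with Hoechst 33342 nuclear counterstain, then imaged by high-content fluorescence microscopy.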

outcome, inactive:
CCCCOC(=O)c1ccc(O)cc1, CCCCCCCC[Si](OCC)(OCC)OCC, Clc1cc(Cl)c2c(c1)N=C1CCCCCN1C2, COCC(C)OCC(C)OCC(C)O (stereo not given), OC12N=C(c3ccccc3)SC1Cc1cc(Cl)ccc12 (stereo not given), O=C(O)c1ccccc1C(=O)OCc1ccccc1, CN1C(=O)CC[C@H]1c1cccnc1, Oc1ccccc1, Clc1ccccc1C(c1ccccc1)(c1ccccc1)n1ccnc1, CCN(Cc1cccnc1)C(=O)c1cccc(Cl)c1[C@]1(C)C(=O)N(Cc2ccc(OC)cc2OC)c2ccc(Cl)cc21, O=C(O)c1ccccc1-n1cc(C(=O)O)c(=O)c2cc(Nc3c(F)cc(F)cc3Cl)c(Cl)cc21, CCCC(=O)OCCC(C)C, CC[C@@H]1C[C@H](N(Cc2cc(C(F)(F)F)cc(C(F)(F)F)c2)C(C)=O)c2cc(C(F)(F)F)ccc2N1C(=O)OC(C)C, CC(C)(C)c1csc(-c2cc3cc(OCc4ccccc4CC(=O)O)ccc3o2)n1, Cc1oc2c(NC(=O)c3c(Cl)cccc3Cl)cccc2c1C(C)(C)O, O=C(O)Cc1cc(I)c(Oc2ccc(O)c(I)c2)c(I)c1, NC(=O)c1nc(-c2cccc(-c3cc(F)ccc3OCC(F)(F)C(F)(F)F)c2)n[nH]1, Cc1occc1C(=O)Nc1ccc(C(=O)N2CCC(F)(F)/C(=C\C(=O)N3CCC(N4CCCCC4)CC3)c3ccccc32)cc1, c1ccc2ccccc2c1, CCCCCCCCCCCCO, Cc1cn([C@H]2C[C@H](N=[N+]=[N-])[C@@H](CO)O2)c(=O)[nH]c1=O, Cc1cccc2ccccc12, CC1=CC(=O)/C(=C(/C)O)C(=O)O1, Cc1ccc2oc(CN(Cc3ccccc3)C(=O)Nc3c(F)cc(F)cc3F)c(-c3ccc(Cl)cc3)c2c1, O=CCCCC=O

AC50, active:
CCCCCCCCCCCC[N+](C)(C)C 49.5 µM, CCCCOC(=O)CC(CC(=O)OCCCC)(OC(C)=O)C(=O)OCCCC 53.9 µM, Cc1cc2c(cc1C(F)(F)F)N(C(=O)Nc1ccc(Oc3cccnc3C)nc1)CC2 45.7 µM, CCN(CC)C(=O)c1cc(S(=O)(=O)Cc2ccccc2)c(N2CCC(c3ccccc3)CC2)cc1N(CC)CCN(C)C 18.6 µM, O=c1[nH]sc2ccccc12 29.3 µM, CC/C(=C(/CC)c1ccc(O)cc1)c1ccc(O)cc1 33.8 µM, C[C@]12CC[C@@H]3c4ccc(O)cc4CC[C@H]3[C@@H]1CC[C@H]2O 54.6 µM, NCc1cccc(C2CCN(C(=O)c3ccc(C#Cc4ccccc4F)o3)CC2)c1 16.4 µM, CN(C[C@@H](CC[N+]12CCC(C3CCCCC3)(CC1)CC2)c1ccc(Cl)c(Cl)c1)C(=O)c1cc(C(F)(F)F)cc(C(F)(F)F)c1 18.3 µM, CCCOC(=O)c1cc(O)c(O)c(O)c1 38.1 µM, CCCCCCCCOC(=O)c1cc(O)c(O)c(O)c1 43.3 µM, CN(C)c1ccc(C(=C2C=CC(=[N+](C)C)C=C2)c2ccc(N(C)C)cc2)cc1 2.93 µM

test: APR_HepG2_CellCycleArrest_72hr: Apredica 72-hour HepG2 Assay for Cell Cycle Arrest (AID 2282914); conditions: high-content imaging, actives raise or lower the signal
Method in brief: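 HepG2 cells were exposed to compounds at 0.39–200 uM (0.5% v/v DMSO final, duplicates) for 72 hr, fixed in 3.7% formaldehyde, permeabilized and stained with Hoechst 33342. Nuclear DNA content was quantified by high-content imaging; gain or loss of signal was fitted bidirectionally against DMSO.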

outcome, inactive:
CCCCOC(=O)c1ccc(O)cc1, CCCCCCCCCCCC[N+](C)(C)C, Clc1cc(Cl)c2c(c1)N=C1CCCCCN1C2, COCC(C)OCC(C)OCC(C)O (stereo not given), CCCCOC(=O)CC(CC(=O)OCCCC)(OC(C)=O)C(=O)OCCCC, OC12N=C(c3ccccc3)SC1Cc1cc(Cl)ccc12 (stereo not given), O=C(O)c1ccccc1C(=O)OCc1ccccc1, CN1C(=O)CC[C@H]1c1cccnc1, Cc1cc2c(cc1C(F)(F)F)N(C(=O)Nc1ccc(Oc3cccnc3C)nc1)CC2, Oc1ccccc1, CCN(Cc1cccnc1)C(=O)c1cccc(Cl)c1[C@]1(C)C(=O)N(Cc2ccc(OC)cc2OC)c2ccc(Cl)cc21, O=C(O)c1ccccc1-n1cc(C(=O)O)c(=O)c2cc(Nc3c(F)cc(F)cc3Cl)c(Cl)cc21, CCCC(=O)OCCC(C)C, CC[C@@H]1C[C@H](N(Cc2cc(C(F)(F)F)cc(C(F)(F)F)c2)C(C)=O)c2cc(C(F)(F)F)ccc2N1C(=O)OC(C)C, CC(C)(C)c1csc(-c2cc3cc(OCc4ccccc4CC(=O)O)ccc3o2)n1, Cc1oc2c(NC(=O)c3c(Cl)cccc3Cl)cccc2c1C(C)(C)O, O=C(O)Cc1cc(I)c(Oc2ccc(O)c(I)c2)c(I)c1, Cc1occc1C(=O)Nc1ccc(C(=O)N2CCC(F)(F)/C(=C\C(=O)N3CCC(N4CCCCC4)CC3)c3ccccc32)cc1, NCc1cccc(C2CCN(C(=O)c3ccc(C#Cc4ccccc4F)o3)CC2)c1, CCCCCCCCCCCCO, C[C@]12CC[C@@H]3c4ccc(O)cc4CC[C@H]3[C@@H]1CCC2=O, Cc1cccc2ccccc12, CC1=CC(=O)/C(=C(/C)O)C(=O)O1, CN(C[C@@H](CC[N+]12CCC(C3CCCCC3)(CC1)CC2)c1ccc(Cl)c(Cl)c1)C(=O)c1cc(C(F)(F)F)cc(C(F)(F)F)c1, Cc1ccc2oc(CN(Cc3ccccc3)C(=O)Nc3c(F)cc(F)cc3F)c(-c3ccc(Cl)cc3)c2c1, O=CCCCC=O

AC50, active:
CCCCCCCC[Si](OCC)(OCC)OCC 0.03 µM, Clc1ccccc1C(c1ccccc1)(c1ccccc1)n1ccnc1 13.8 µM, CCN(CC)C(=O)c1cc(S(=O)(=O)Cc2ccccc2)c(N2CCC(c3ccccc3)CC2)cc1N(CC)CCN(C)C 3.21 µM, O=c1[nH]sc2ccccc12 21.4 µM, CC/C(=C(/CC)c1ccc(O)cc1)c1ccc(O)cc1 31.3 µM, C[C@]12CC[C@@H]3c4ccc(O)cc4CC[C@H]3[C@@H]1CC[C@H]2O 173 µM, NC(=O)c1nc(-c2cccc(-c3cc(F)ccc3OCC(F)(F)C(F)(F)F)c2)n[nH]1 104 µM, c1ccc2ccccc2c1 0.0357 µM, Cc1cn([C@H]2C[C@H](N=[N+]=[N-])[C@@H](CO)O2)c(=O)[nH]c1=O 46.3 µM, CCCOC(=O)c1cc(O)c(O)c(O)c1 46.2 µM, CCCCCCCCOC(=O)c1cc(O)c(O)c(O)c1 8.95 µM, CN(C)c1ccc(C(=C2C=CC(=[N+](C)C)C=C2)c2ccc(N(C)C)cc2)cc1 0.407 µM
